# Experimental data: PubChem BioAssay (NCI)
# The panel holds about 83,000 compounds, 20% with a hit somewhere; the sample as a whole holds those more often.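 Negative percent growth values reflect cell death: -40 means 40% of the cells present at the start died, and -100 means all died.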 A number with no mark means an inactive call. The source made the active and inactive calls. Rule for the calls: active = growth percent below 10; inactive = the rest.
# Tested on: MDA-MB-435 melanoma
# Assay: NCI-60 one-dose screen, 48 h (100 = growth as untreated, 0 = no growth, -100 = all killed)
# Conditions: 10 µM unless noted
row,Structure (SMILES),growth
1,Cc1nn(-c2ccccc2)c2ncnc(N/N=C/c3cccc(O)c3)c12,3.94% (active)
2,C=C1CC[C@@H]2[C@]3(C)COC(c4ccccc4)O[C@@H]3CC[C@@]2(C)[C@@H]1C/C=C1/C(=O)OC[C@H]1O (stereo not given in full),81.4%
3,CN(C)CCNC(=O)c1ccc(-c2nc3ccc4[nH]ncc4c3c3c2CCC3)cc1,22.2%
4,Fc1ccc(-c2cc3nc(C(Cl)Cl)nc(-c4ccc(F)cc4)n3n2)cc1,14.6%
5,C=C(C=O)[C@@H]1CC[C@]2(C)[C@H](C(=O)C=C3[C@H]4C[C@](C)(C(=O)OC)CC[C@]4(C)CC[C@]32C)[C@@]1(C)CCC#N,-12.2% (active)
6,CCc1ccc(SC2c3ccc(N(CC)CC)cc3Oc3nc(N)c(C#N)c(N)c32)cc1 (stereo not given),-0.759% (active)
7,CCOC(=O)C1=NNC(c2ccc(Cl)cc2)C1C(=O)N1C(=S)NC(=O)C1CC(C)C (stereo not given),104%
8,C#CCn1cccc1CNc1ccc(OC)cc1,-54.5% (active)
9,NC(N)=Nc1ccc(Oc2cccc(NC(N)=Nc3ccc(Br)cc3)c2)cn1,72.7%
10,CC1(C)CC[C@]2(CN)CC[C@]3(C)C(=CC[C@@H]4[C@@]5(C)CCCNC(C)(C)[C@@H]5CC[C@]43C)[C@H]2C1,97.3%
11,O=C1C(c2ccccc2)=C(N2CCc3ccccc32)OC1(Cl)Cl,85.9%
12,CC(=O)c1nnn(-c2c(C(=O)n3nc(C)cc3C)sc(=S)n2-c2ccccc2)c1C,108%
13,COC(=O)C1(C)CCC[C@]2(C)[C@H]3C[C@H]4C(C(C)C)=C[C@]3(CC[C@@H]12)[C@H]1[C@@H]4[C@@H](OC(=O)c2ccco2)CC[C@@H]1OC(=O)c1ccco1 (stereo not given in full),104%
14,CC(=O)N1C(=S)NC(=O)C1CC(C)C (stereo not given),103%
15,C#Cc1ccc(C(=O)NCc2ccc(/C=C/C(=O)c3nccn3C)cc2)cc1,26.2%
16,Cn1ccnc1C(=O)/C=C/c1ccc(NC(=O)c2ccc(F)cc2)cc1,43.1%
17,O=C(O)c1ccc(-n2cc(CNc3cccc(Cl)c3)c(-c3ccc(F)cc3)n2)cc1,102%
18,CCC1=Cc2cc(OC)ccc2OC12C=Cc1cc(OC)ccc1O2 (stereo not given),-28.5% (active)

row,Structure (SMILES),growth
1,CCO/C=N/C1=C(C#N)C(c2ccc(OC)cc2)c2sc3c(C)cccc3c2O1 (stereo not given),-21.5% (active)
2,COc1cccc(O)c1/C=C(/C)c1ccc2c(OC)cccc2[o+]1,86.7%
3,C#CCNC1CCC(c2csc(C#C)n2)=C1C (stereo not given),99.2%
4,CCO/C=N/C1=C(C#N)C(c2ccc(OC)cc2)c2sc3c(CC)cccc3c2O1 (stereo not given),-39.2% (active)
5,C=CCn1c(SCC(=O)Nc2ccc(C(=O)/C=C/c3ccc(Cl)cc3)cc2)nnc1-c1c[nH]c2ccccc12,83.5%
6,N#Cc1cccc(CN2CCC3=C(C2)C(=O)N(Cc2ccc(Cl)cc2)C2=NCCCN23)c1,20.3%
7,CCN(CC)c1cn(-c2ccc(S(N)(=O)=O)cc2)nn1,104%
8,CCCCCc1ccc(S(=O)(=O)Nc2cccc(-c3csc(NC(=O)CCCCCN4CCN(C)CC4)n3)c2)cc1,-33.8% (active)
9,CCCCCc1ccc(S(=O)(=O)Nc2cc(-c3csc(NC(=O)CN4CCN(C)CC4)n3)ccc2OC)cc1,-84.1% (active)
10,COc1ccccc1NCc1cccn1Cc1ccc(F)cc1,99.6%
11,CC(=O)c1cc(C(=O)c2ccc(Br)cc2)n2cc(C)cc(C)c12,97.7%
12,O=C1Nc2ccccc2/C1=C/c1ccc(COCC2CO2)n1-c1ccc(O)cc1 (stereo not given),103%
13,C/C(=N\O)[C@H]1C[C@]23CC[C@]4(C)[C@H](CC[C@@H]5[C@@]6(C)CC/C(=N/O)C(C)(C)[C@@H]6CC[C@]54C)[C@H]2[C@H](C)C1(C)OC3,97.2%
14,NC(N)=Nc1ccc(Oc2cccc(Oc3ccc(Cl)c(C(F)(F)F)c3)c2)cn1,-86.8% (active)
15,COc1ccc([C@@H]2c3[nH]c4ccccc4c3C[C@H]3C(=O)N(C4CCN(CC5CCCCC5)CC4)CC(=O)N23)c(OC)c1,73.6%
16,COc1ccc(C2CC(c3ccc(Nc4nc(NCCO)nc(N5CCOCC5)n4)cc3)=Nc3c(N)nc(N)nc3N2)cc1 (stereo not given),108%
17,Cc1ccc2c(c1)Oc1nc(N)c(C#N)c(N)c1C2Sc1ccc(F)cc1 (stereo not given),-93.6% (active)
